Screening data as filed in PubChem BioAssay.
RTF Ca sens inh: cardiac RTF calcium desensitization. inhibition, % at 7.15 µM. P19429+P45379. 0.12% of 340,000 active. IANBD-labeled cardiac RTF, Ca2+ fluorescence;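 active = inhibition above the mean inhibition of all tested compounds plus 3 SD, cut at about 17% in these data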;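 note: assay run at fixed EC70 calcium of 1.6 mM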
IDE inh: cellular human IDE inhibition. 0.41% of 320,000 active. AID 434962. inhibition, % at 5.59 µM. HEK cells, FAbetaB cleavage, fluorescence polarization. P14735;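 active = percent inhibition above the average of all tested compounds plus 3 SD, set per screening campaign, cut at about 16% in these data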;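 note: IDE supplied by intact live HEK cells; FP after avidin binding of uncleaved biotin substrate so inhibition keeps polarization high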
LANA DNA inh: blocks KSHV LANA C-terminal domain binding to DNA | MBP-C-LANA/FAM-LBS DNA binding, fluorescence polarization | 0.078% of 340,000 active | inhibition, % at 9 µM;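 active = highest replicate inhibition at or above 60% at 9 µM, even if other replicates fall short; inactive = all replicates below 60% inhibition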
IDE cell activ: boosts human insulin-degrading enzyme activity in HEK cells; P14735; 0.073% of 340,000 active; FAbeta-B cleavage, fluorescence polarization; 0% vehicle, 100% cell-free pure enzyme wells; activation, % at 5.96 µM;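 active = activation above the mean of all tested compounds plus 3 SD, set per screening campaign, cut at about 17% in these data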
cardiac RTF act: increases calcium sensitivity of human cardiac regulated thin filaments. P19429+P45379. IANBD-labeled TnC RTF fluorescence at EC20 calcium; 0% EC20 calcium, 100% full calcium. activation, % at 7.2 µM. 0.24% of 340,000 active. AID 493008;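 active = activation above the mean over all tested compounds plus 3 SD, cut at about 30% in these data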;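 note: rise in fluorescence read as greater calcium sensitivity of cardiac thin filaments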
Keap1-Nrf2 PPI: Keap1-Nrf2 (human) interaction inhibition; Q14145; Keap1 Kelch-Nrf2 peptide fluorescence polarization, 1536-well; inhibition, % at 9.4 µM; 0.15% of 340,000 active; in the data active = inhibition above about 12%;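 note: human Keap1 Kelch domain with fluorescein labeled Nrf2 9mer peptide probe; higher means more block of Keap1 binding to Nrf2 peptide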
Target sequence (Q14145 whole entry, looked up, the tested form may be a part): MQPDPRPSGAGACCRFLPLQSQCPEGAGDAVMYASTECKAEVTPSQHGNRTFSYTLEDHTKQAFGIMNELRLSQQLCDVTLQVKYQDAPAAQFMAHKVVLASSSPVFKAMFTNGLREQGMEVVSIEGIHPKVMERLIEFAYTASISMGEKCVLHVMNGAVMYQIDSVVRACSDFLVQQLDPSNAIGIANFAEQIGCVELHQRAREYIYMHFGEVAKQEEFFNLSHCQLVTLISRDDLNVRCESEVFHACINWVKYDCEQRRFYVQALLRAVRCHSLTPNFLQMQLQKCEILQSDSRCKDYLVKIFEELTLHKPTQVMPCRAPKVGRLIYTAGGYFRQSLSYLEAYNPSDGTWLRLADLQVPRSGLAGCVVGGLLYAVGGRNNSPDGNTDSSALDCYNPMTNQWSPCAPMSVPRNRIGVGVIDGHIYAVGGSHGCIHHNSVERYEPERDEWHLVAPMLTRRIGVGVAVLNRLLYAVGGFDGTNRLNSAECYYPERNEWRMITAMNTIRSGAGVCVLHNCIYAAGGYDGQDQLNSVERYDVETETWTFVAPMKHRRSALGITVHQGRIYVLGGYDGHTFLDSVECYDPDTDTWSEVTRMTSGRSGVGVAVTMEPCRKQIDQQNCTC
IDE cell inh cf: confirmation of human insulin-degrading enzyme inhibitors in cells; shares compounds with IDE inh; HEK cells, FAbetaB cleavage, fluorescence polarization; inhibition, % at 5.59 µM; 51% of 1,200 active; AID 435028;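 active = mean inhibition across triplicate wells above the cutoff set by the earlier primary insulin-degrading enzyme screen, cut at about 16% in these data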
HEK293 tox: HEK cell cytotoxicity, counter-screen for IDE inhibitors. shares compounds with IDE inh. HEK293 cytotoxicity, ATP luminescence. inhibition, % at 5.59 µM. 28% of 1,200 active. AID 449730; in the data active = inhibition above about 22%
FP fluor counter: fluorescent artifact in IDE inhibitor FP assay; shares compounds with IDE inh; FP counterscreen for fluorescent artifacts, IDE probe project; IC50, µM; 30 tested, under 10 active; call rule not given here
Each line names hits and unclear results; the compound was inactive in the other large screens (follow-up assays come after a bar, where shown). This is a sample that favours compounds with a hit; in the whole collection about 0.81% have one here.

S=C(Nc1ccccc1)Nc1nc2ccccc2n1CCOc1ccccc1	IDE inh 29 | IDE cell inh cf 18 | HEK293 tox inactive
C=CCN1C(=O)c2ccc(C(=O)OCC(=O)N(CC)c3c(N)n(Cc4ccccc4)c(=O)[nH]c3=O)cc2C1=O	none (no result: IDE inh)
Cc1cccc(NC(=O)CCc2nc3sc4c(c3c(=O)[nH]2)CCCC4)c1	none
CC(=O)c1cc(NC(=O)c2ccc(Cl)cc2)c(=O)oc1/C=C/N(C)C	IDE inh 17 | IDE cell inh cf 54 | HEK293 tox inactive
CSC1=NSC2=NC(=O)/C(=C\c3ccc(OC(=O)c4ccco4)cc3)C(=N)N12	none
Cc1cc(C)c2c(=O)n(CC(=O)Nc3ccc(Cl)cc3)sc2n1	IDE inh 46 | IDE cell inh cf inactive | HEK293 tox 76
O=C(Nc1ccc(C(=O)OC[C@@H]2CCCN3CCCC[C@H]23)cc1)c1cccc(Br)c1	IDE inh 32 | IDE cell inh cf inactive | HEK293 tox inactive
CS(=O)(=O)c1cccc(C(=O)Nc2ccc(-c3nc4ccccc4[nH]3)cc2)c1	IDE inh 28 | IDE cell inh cf inactive | HEK293 tox 36
CCOc1ccc(S(=O)(=O)N2CCC(C(=O)NCc3cccnc3)CC2)cc1C	none
Fc1ccc2[nH]c3c(N4CCc5ccccc5C4)ncnc3c2c1	IDE inh 29 (no result: RTF Ca sens inh, LANA DNA inh, IDE cell activ, cardiac RTF act, Keap1-Nrf2 PPI) | IDE cell inh cf inactive | HEK293 tox 77
Cc1nn(C)c(NC(=O)c2ccc(Cl)cc2Cl)c1Br	none
COc1ccc(S(=O)(=O)N2CCNC(=O)CC2)cc1	none
CC(=O)c1ccc(NCC(=O)N2CCN(c3ccccc3)CC2)cc1	IDE inh 21 | IDE cell inh cf inactive | HEK293 tox inactive
Cn1c(/C(C#N)=C/c2ccc(-c3ccc(S(N)(=O)=O)cc3)o2)nc2ccccc21	IDE inh 26, cardiac RTF act 45 | IDE cell inh cf 47 | HEK293 tox 46
CC[n+]1ccc(/C=C2\Sc3ccccc3N2CCCS(=O)(=O)[O-])c2ccccc21	IDE inh 17 | IDE cell inh cf inactive | HEK293 tox inactive
O=C(CNC(=O)c1ccco1)NCC(=O)OCc1ccc(F)cc1	none
COc1ccccc1CNC(=O)CSCc1cnn(-c2ccccc2)c1-n1cccc1	none
CCOc1ccc(Br)cc1CNc1ccc2c(c1)OCCO2	none
COc1cccc(C(=O)Nc2ccc(-c3nnc(-c4ccco4)o3)cc2)c1	IDE inh 22 | IDE cell inh cf inactive | HEK293 tox 23
COc1ccc2[nH]c3c(N4CCN(Cc5ccc6c(c5)OCO6)CC4)ncnc3c2c1	none
Brc1ccc2[nH]c3c(N4CCc5ccccc5C4)ncnc3c2c1	IDE inh 55 (no result: RTF Ca sens inh, LANA DNA inh, IDE cell activ, cardiac RTF act, Keap1-Nrf2 PPI) | IDE cell inh cf 41 | HEK293 tox 66
COc1cc(C)c(CN2CCC(n3nccc3NC(=O)C3CCOC3)CC2)cc1C (stereo not drawn)	none
Cc1nc(-c2cccnc2)sc1C(=O)Nc1cccc(C(F)(F)F)c1	none | FP fluor counter inactive
O=c1c2[nH]c3ccc(F)cc3c2ncn1CCCN1CCOCC1	none
O=C(Nc1cccc(C(F)(F)F)c1)c1csc(-c2ccncc2)n1	IDE inh 50 | IDE cell inh cf 29 | HEK293 tox inactive | FP fluor counter inactive
COC(=O)c1cc(NC(=O)CSc2nnc(CN3CCOCC3)n2C)ccc1Cl	IDE inh 21 | IDE cell inh cf inactive | HEK293 tox inactive
COc1ccc(NC(=O)CSc2nnc(CN3CCOCC3)n2C)cc1Cl	IDE inh 22 | IDE cell inh cf 23 | HEK293 tox inactive | FP fluor counter inactive
Cn1cc(C2=C(c3ccc(Cl)cc3Cl)C(=O)NC2=O)c2ccccc21	IDE inh 33, cardiac RTF act 47 | IDE cell inh cf 60 | HEK293 tox inactive
COC(=O)C[N+](C)(C)C/C=C\c1ccccc1	none
Cc1cc(C(=O)N/N=C\c2cc(C(C)(C)C)ccc2O)n[nH]1	none
COc1ccc(CCNC(=O)c2ccc(Cl)c(S(=O)(=O)N3CCCCCC3)c2)cc1	none
COc1ccc(/C=N/n2cnn(Cc3ccccc3Cl)c2=S)cc1	none
COc1ccc([C@H]2CC(=O)C=C(c3ccc(SC)cc3)C2)cc1	none
CCC(=O)NC(c1cccs1)c1cc([N+](=O)[O-])c2cccnc2c1O (stereo not drawn)	none
Cc1ccccc1-n1c(SCc2csc(Nc3ccccc3)n2)nnc1-c1cccnc1	IDE inh 21 | IDE cell inh cf inactive | HEK293 tox inactive
Cn1c(CN2CCOCC2)nnc1SCC(=O)Nc1cc(Cl)ccc1Cl	none
Cc1ccc(C)c(SCC(=O)Nc2cccnc2Cl)c1	none
COc1ccc(-c2nc(C(=O)Nc3cccc(C(F)(F)F)c3)cs2)cc1	none (no result: RTF Ca sens inh, IDE inh, LANA DNA inh, IDE cell activ, cardiac RTF act, Keap1-Nrf2 PPI) | FP fluor counter inactive
O=C(CSc1nnc(CN2CCOCC2)n1-c1ccc(Cl)cc1)Nc1ccc2c(c1)OCO2	none
Nc1c(C(=O)NCCc2ccccc2)sc2nc(N3CCOCC3)c3c(c12)CCCC3	IDE inh 17 | IDE cell inh cf inactive | HEK293 tox 29
CC[n+]1c(C)sc2c3ccsc3ccc21	IDE inh 42 | IDE cell inh cf inactive | HEK293 tox inactive
Cc1sc2ncnc(N/N=C/c3cccc(O)c3)c2c1C	none
CN1CCN(Cc2c(C(=O)N/N=C/c3cccc(Br)c3)nnn2-c2nonc2N)CC1	none
Cc1ccc(NC(=O)CSc2nnc(CN3CCOCC3)n2C)cc1C	IDE inh 19 | IDE cell inh cf 18 | HEK293 tox inactive
Cc1cccc(C(=O)N=C2SC3CS(=O)(=O)CC3N2c2ccccc2)c1 (stereo not drawn)	none (no result: IDE inh)
Cc1ccc(N2C(=O)c3cccc4c(N)ccc(c34)C2=O)c2cccnc12	IDE inh 84, cardiac RTF act 754 | IDE cell inh cf 65 | HEK293 tox 68
CC(=O)Oc1ccc(N2C(=O)c3cccc4c([N+](=O)[O-])ccc(c34)C2=O)cc1	IDE inh 18 | IDE cell inh cf inactive | HEK293 tox 68
Cc1ccc(S(=O)(=O)N2[C@@H](c3cccc(Cl)c3)C(C(=O)O)=CC[C@H]2c2cccs2)cc1	none
CS(=O)(=O)c1ccc(S(=O)CC(=O)Oc2ccc(Cl)cc2)c([N+](=O)[O-])c1 (stereo not drawn)	none (no result: RTF Ca sens inh, LANA DNA inh, IDE cell activ, cardiac RTF act, Keap1-Nrf2 PPI)
S=C(NCC1CCCO1)N1CCN(c2nc(-c3ccccc3)cs2)CC1 (stereo not drawn)	none
COc1ccc2[nH]c3c(N4CCC(O)(c5cccc(C(F)(F)F)c5)CC4)ncnc3c2c1	IDE inh 23 | IDE cell inh cf inactive | HEK293 tox 65
O=C(COC(=O)C1CC1)Nc1nc(-c2ccc(F)c(F)c2)cs1	none
CCC(C)[C@H](NC(=O)N1CCCC1)C(=O)OC (stereo partly drawn)	none
